Experimental data as given in PubChem BioAssay.
The source made the active and inactive calls. Unless noted, no rule for the calls is given here.

Assays:
[1] = circadian clock period modulators, cell-based, LOPAC library, luminescence reporter (AID 2774); conditions: circadian reporter cells, at 7 µM, actives lie on both sides;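 also: values are relative to mean of DMSO wells on each plate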
[2] = enhancers of glutamate uptake in motor neurons, MN-1 cell line (AID 1612); conditions: MN-1 motor neuron cells, stronger effect = higher value;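 also: tested at 1 µM final; 0% = mean of DMSO vehicle wells on each plate; positive means more glutamate uptake than control and negative means less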
[3] = suppressors of polyglutamine aggregation in yeast, 75Q-TubH (AID 1616); conditions: S. cerevisiae 75Q-TubH polyglutamine aggregation suppression; stronger effect = higher value
[4] = hESC survival regulators, cell-based (AID 493140); conditions: human embryonic stem cell survival screen; stronger effect = higher value;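 also: cells exposed to compounds for four days before counting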
[5] = antimalarial activity against Dd2 strain (AID 2302;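 active = growth inhibition above 50% at the single 2 µM test dose, taken to imply half-maximal potency below 2 µM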;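 also: 0% = DMSO untreated growth and 100% = chloroquine plus artemisinin killed control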); conditions: P. falciparum Dd2 in RBCs, LDH growth readout, 72 h; at 2 µM; stronger effect = higher value
[6] = HepG2 cytotoxicity, primary screen, cytotoxicity control for P. falciparum antimalarial project, cell-based, ATP luminescence (AID 2303;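 active = inhibition above 50%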;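 also: 0% = DMSO wells and 100% = digitonin-killed cells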); conditions: HepG2 viability, 24-48 h, at 10 µM, stronger effect = higher value
[7] = target: L-lactate dehydrogenase (Plasmodium falciparum (isolate CDC / Honduras)) (UniProt Q27743); experiment: PfLDH activity inhibition – cell lysate, 3D7 strain, counter-screen for P. falciparum growth inhibition project (AID 2304);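 also: 0% = vehicle and 100% = reference inhibitor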; conditions: P. falciparum 3D7 crude extract, LDH APAD/NBT absorbance; at 2 µM; stronger effect = higher value
[8] = inhibition of 3D7 malaria parasite growth – strain 3D7 (AID 2306);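 also: 0% = DMSO wells and 100% = chloroquine plus artemisinin control wells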; conditions: P. falciparum 3D7 erythrocytic growth, LDH absorbance, 72 h; at 2 µM; stronger effect = higher value

L-lactate dehydrogenase (Plasmodium falciparum (isolate CDC / Honduras)), sequence (Q27743 whole entry, looked up): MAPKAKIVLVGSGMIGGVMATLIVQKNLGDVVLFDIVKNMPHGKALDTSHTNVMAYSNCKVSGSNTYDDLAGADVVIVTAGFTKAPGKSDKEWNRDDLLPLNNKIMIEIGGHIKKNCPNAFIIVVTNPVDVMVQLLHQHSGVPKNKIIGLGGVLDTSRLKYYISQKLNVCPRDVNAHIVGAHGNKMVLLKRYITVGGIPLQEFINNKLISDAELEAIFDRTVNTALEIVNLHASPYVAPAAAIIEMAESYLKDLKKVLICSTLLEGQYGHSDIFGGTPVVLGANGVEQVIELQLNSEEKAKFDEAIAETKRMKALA

NC/C=C/C(=O)O
period change [1]: -0.005 h (inactive)

C/C=C(/C(=C/C)c1ccc(O)cc1)c1ccc(O)cc1
glutamate uptake change [2]: -21.7%
aggregation suppression score [3]: 0.184
survival [4]: 5.92 (inactive)

CC(=O)[C@]1(O)Cc2c(O)c3c(c(O)c2[C@@H](O[C@H]2C[C@H](N)[C@H](O)[C@H](C)O2)C1)C(=O)c1ccccc1C3=O
period change [1]: -1.6 h (inactive)

CCCCC(CC)CN=C(N)NC(N)=NCCCCCCN=C(N)NC(N)=NCC(CC)CCCC (configuration not stated)
glutamate uptake change [2]: -50.4%
aggregation suppression score [3]: -0.456
survival [4]: 0.25 (inactive)

COc1cc2c(Nc3ccc(Br)cc3F)ncnc2cc1OCC1CCN(C)CC1
growth inhibition [5]: 16% (inactive)
inhibition [6]: 10% (inactive)
inhibition [7]: 5% (inactive)
growth inhibition [8]: 97% (active)

O=C(OCC(O)CO)c1ccccc1Nc1ccnc2cc(Cl)ccc12 (configuration not stated)
glutamate uptake change [2]: 4.05%
aggregation suppression score [3]: 0.893
survival [4]: 17.9 (inactive)

OCc1cc(C(O)CNCCCCCCOCCCCc2ccccc2)ccc1O (configuration not stated)
period change [1]: -0.06 h (inactive)

NCCS
period change [1]: 0.02 h (inactive)

Oc1ccc(C2CNCCc3c2cc(O)c(O)c3Cl)cc1 (configuration not stated)
period change [1]: 0.145 h (inactive)

O=C1N(c2ccccc2)c2ccccc2C1(Cc1ccncc1)Cc1ccncc1
period change [1]: 0.25 h (inactive)

CC(Cc1cccc(C(F)(F)F)c1)NCCOC(=O)c1ccccc1 (configuration not stated)
glutamate uptake change [2]: 15.6%
aggregation suppression score [3]: 1.08
survival [4]: 2.5 (inactive)

CCN1CCC[C@H]1CNC(=O)c1cc(S(N)(=O)=O)ccc1OC
period change [1]: -0.035 h (inactive)

CNC[C@H](O)c1ccc(O)c(O)c1
period change [1]: 0.025 h (inactive)

COc1ccccc1OCC(O)CN1CCN(CC(=O)Nc2c(C)cccc2C)CC1 (configuration not stated)
period change [1]: 0 h (inactive)

NC1CCN(c2cccc(Cl)n2)CC1
period change [1]: -0.02 h (inactive)

CN1CCC[C@@H]1CCO[C@](C)(c1ccccc1)c1ccc(Cl)cc1
glutamate uptake change [2]: 65.2%
aggregation suppression score [3]: 0.9
survival [4]: 6.33 (inactive)

CCCCC(CC)CN1CN(CC(CC)CCCC)CC(C)(N)C1 (configuration not stated)
glutamate uptake change [2]: 2.82%
aggregation suppression score [3]: 0.306
survival [4]: 6.83 (inactive)

C1CCC(C(CC2CCCCN2)C2CCCCC2)CC1 (configuration not stated)
glutamate uptake change [2]: -10.9%
aggregation suppression score [3]: 0.885
survival [4]: 6 (inactive)

C[C@](N)(Cc1ccc(O)cc1)C(=O)O
period change [1]: -0.34 h (inactive)

NC(=NCCCCCCN=C(N)/N=C(\N)Nc1ccc(Cl)cc1)/N=C(\N)Nc1ccc(Cl)cc1
glutamate uptake change [2]: -13.4%
aggregation suppression score [3]: 0.0711
survival [4]: 3.17 (inactive)

Cc1nc(N)nc(N)c1-c1ccc(Cl)c(Cl)c1
growth inhibition [5]: -1% (inactive)
inhibition [6]: 66% (active)
inhibition [7]: 3% (inactive)
growth inhibition [8]: 95% (active)

CCN(CC)Cc1cc(Nc2ccnc3cc(Cl)ccc23)ccc1O
growth inhibition [5]: 99% (active)
inhibition [6]: -2% (inactive)
inhibition [7]: 3% (inactive)
growth inhibition [8]: 102% (active)
survival [4]: 6.17 (inactive)

Cc1cn([C@H]2C=C[C@@H](CO)O2)c(=O)[nH]c1=O
period change [1]: -0.14 h (inactive)

CC/C(=C(/CC)c1ccc(O)cc1)c1ccc(O)cc1
glutamate uptake change [2]: -14.4%
aggregation suppression score [3]: 0.447
survival [4]: 3.75 (inactive)

CCCCCCCC/C=C\CCCCCCCC(=O)NCc1ccc(O)c(OC)c1
growth inhibition [5]: 93% (active)
inhibition [6]: -7% (inactive)
inhibition [7]: -7% (inactive)
growth inhibition [8]: 96% (active)

Cc1cnc(NC(=O)C2=C(O)c3ccccc3S(=O)(=O)N2C)s1
period change [1]: -0.06 h (inactive)

CCN(CC)C(C)CN1c2ccccc2Sc2ccccc21 (configuration not stated)
glutamate uptake change [2]: 47.6%
aggregation suppression score [3]: 1.19
survival [4]: 4.08 (inactive)

CCN1CCC[C@H]1CNC(=O)c1c(O)c(Cl)cc(Cl)c1OC
period change [1]: -0.03 h (inactive)

NC(N)=N/N=C/c1c(Cl)cccc1Cl
period change [1]: 0.195 h (inactive)
survival [4]: 17.8 (inactive)

Brc1c(NC2=NCCN2)ccc2nccnc12
period change [1]: -0.1 h (inactive)

C[C@@](Cc1ccc(O)c(O)c1)(NN)C(=O)O
period change [1]: 0.03 h (inactive)

O=C1CCc2cc(OCCCCc3nnnn3C3CCCCC3)ccc2N1
period change [1]: 0.02 h (inactive)

CO[C@@]1(NC(=O)CSCC#N)C(=O)N2C(C(=O)O)=C(CSc3nnnn3C)CS[C@@H]21
period change [1]: -0.07 h (inactive)
survival [4]: 4.83 (inactive)

Cc1ccc(C(=O)Nc2ccc(S(=O)(=O)O)c3cc(S(=O)(=O)O)cc(S(=O)(=O)O)c23)cc1NC(=O)c1cccc(NC(=O)Nc2cccc(C(=O)Nc3cc(C(=O)Nc4ccc(S(=O)(=O)O)c5cc(S(=O)(=O)O)cc(S(=O)(=O)O)c45)ccc3C)c2)c1
period change [1]: 0.03 h (inactive)

COC(=O)Nc1nc2ccc(C(=O)c3cccs3)cc2[nH]1
period change [1]: -0.58 h (inactive)
survival [4]: 1.17 (inactive)

CCOC(=O)c1ncn2c1CN(C)C(=O)c1cc(F)ccc1-2
period change [1]: -0.15 h (inactive)
